# Results from ChEMBL document CHEMBL4513216, “Probing the Open Global Health Chemical Diversity Library for Multistage-Active Starting Points for Next-Generation Antimalarials” (ACS Infect Dis, 2020).
# The campaign covered roughly 69,000 compounds. About 8,600 (12%) showed an effect of 50% or more. This excerpt belongs to a sample that is enriched for strong results.
# System: Plasmodium berghei
# Test: Screen against P. berghei liver stage (PbLuc), transformed with Luciferase, at 10uM
# Format: functional, HepG2
# Conditions: tested at 10 uM
row,SMILES,INHIBITION [%]
1,CNc1cc(C)nc(C2COCCN2CCc2ccc(F)cc2)n1 (stereo not given),19.6
2,O=C(CCc1nc(C2CC2)no1)c1ccc2c(c1)OCCO2,-5.22
3,Cc1nc(CN2CC[C@@H](OCC3CC3)[C@@H]2Cc2cccnc2)cs1,10.5
4,CNC(=O)NC(=O)C(C)N1CCC(c2c[nH]c3ccc(OC)cc23)CC1 (stereo not given),61.5
5,CCC=C(C)C(=O)NCCc1csc(N2CCCC2)n1,41.4
6,CC(C)c1nccc(-c2nccn2CCN(C)S(C)(=O)=O)n1,-21.9
7,CO[C@@H]1CN(S(=O)(=O)c2cn(C)cn2)[C@@H]2CCCO[C@@H]21,-66.7
8,CCOCC(=O)NCCC(O)c1ccoc1 (stereo not given),31.3
9,Cc1cc(C)c(CNC(=O)NCc2ccncc2)c(=O)[nH]1,37.9
10,COc1cc(OC)c(C2Nc3cc(Cl)ccc3C3=NCCN32)cc1OC (stereo not given),73.9
11,COc1ccccc1N1CCN(C(=O)COc2c(C)occc2=O)CC1,1.04
12,CCCS(=O)(=O)N1C[C@@H](c2ccccc2)[C@@]2(CCNC2=O)C1,53.9
13,O=C(NCc1cncc2c1CCN(CC1CCOC1)C2)c1ccco1 (stereo not given),-46
14,COCCn1cc(NC(=O)NCC2CCN(c3ccccc3)C2)cn1 (stereo not given),22.8
15,CCc1c(C(=O)Nc2ccc(F)c(C(=O)NC)c2)cnn1CC(C)C,30.9
16,CCC(CC)NC(=O)Cn1cc(-c2ccccc2)cn1,48.4
17,Cn1cnc2c1CCN(Cc1nc(COc3ccc(F)cc3)no1)C2,53.8
18,NCC1CCC(C(NC(=O)c2ccccn2)c2ccccn2)CC1 (stereo not given),24.4
19,O=C(c1cc(-n2cccn2)ccn1)N1CCOc2ccc(F)cc21,23.3
20,O=C(NCc1ccc2c(c1)CCCO2)C1CNCCO1 (stereo not given),12.9
21,CCc1noc(C2CCCCN2C(=O)c2cccnc2)n1 (stereo not given),-8.9
22,CCC1CN(C)c2ccccc2CN1C(=O)c1c[nH]c(=O)cc1C (stereo not given),28.7
23,COc1ccc(C2CC(=O)Nc3c2cnn3C2CCCC2)cc1 (stereo not given),-9.67
24,CC(C)Nc1nc(-c2ccccc2)nc2c1CCN(C(=O)CC#N)CC2,72
25,Cn1cnc2c(-c3ccccc3)nc(C3CCNCC3)cc21,38.5
26,O=S(=O)(c1c(F)cccc1F)N1CCCC1c1nnc2n1CCCCC2 (stereo not given),-21.2
27,CC(=O)N1CCC(Cc2cncc(-c3c(C)n[nH]c3C)n2)C1 (stereo not given),28
28,O=C(Cn1ncc(N2CCCC2)cc1=O)Nc1ccc2nccnc2c1,6.69
29,CCCc1ccc(C(=O)N2Cc3c(Cn4ccnc4)nn(C)c3C2)cc1,78.8
30,CC[C@H](C)Nc1nccc(-c2cnc3sc(C)cn3c2=O)n1,39.7
